{"source": "PubChem BioAssay AID449762", "about": "(Southern Research Specialized Biocontainment Screening …, 2010)", "note": "The campaign covered roughly 330,000 compounds. About 1,900 (0.58%) were called active. Another 4% or so got no clear call; they are omitted. Not all results are given here. Entries with a potency or affinity are not part of this list. A number with no mark means an inactive call. Cut-off read from the data, not from the text of the source: inconclusive = inhibition above about 70% without an active follow-up result; inactive = below that."}
{"assay": "M. tuberculosis growth inhibition, HTS (AID 449762);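 note: bacterial growth assessed after seven days of incubation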", "details": "M. tuberculosis H37Rv growth inhibition, 7H9 media; at 25 µM; hits give high values", "units": {"inhibition": "%"}}
{"smiles": "COc1cc(OC)cc(C(=O)NC2CCCN(Cc3ccc(Cl)cc3)C2)c1", "note": "(stereo unspecified)", "inhibition": 7.21}
{"smiles": "Cc1nnc(SCC(=O)NC(=O)NC(C)(C)C)n1N", "inhibition": 4.56}
{"smiles": "CCc1nc(N2CCN(C(=O)c3ccccc3)CC2)c(C#N)c2c1COC(C)(C)C2", "inhibition": 15.8}
{"smiles": "CC1(C)Cc2c(C#N)c(N3CCOCC3)nc(Cc3ccccc3)c2CO1", "inhibition": 1.75}
{"smiles": "COc1ccc(Cn2c(=O)[nH]c3cc(C(=O)NCCCN4CCCCC4)ccc3c2=O)cc1", "inhibition": -8.19}
{"smiles": "CCC1Nc2ncnc(N3CCN(c4ccccn4)CC3)c2N(Cc2ccc(Cl)cc2)C1=O", "note": "(stereo unspecified)", "inhibition": 8.22}
{"smiles": "O=C1CC(=C(c2ccccc2)c2ccccc2)C(=O)N1CCCN1CCN(c2cccc(Cl)c2)CC1", "inhibition": 59.9}
{"smiles": "Cc1ccccc1N1CCN(CCCN2C(=O)CC(=C(c3ccccc3)c3ccccc3)C2=O)CC1", "inhibition": 7.38}
{"smiles": "CCOc1ccccc1NC(=O)Nc1ccc2c(c1)OCO2", "inhibition": 0.34}
{"smiles": "O=Cc1ccccc1OCc1ccc2c(c1)OCO2", "inhibition": 12.1}
{"smiles": "COc1ccc(-c2nnc(SC3CCOC3=O)n2C2CCCCC2)cc1OC", "note": "(stereo unspecified)", "inhibition": -0.52}
{"smiles": "Cc1ccccc1N1CC(=O)N(c2ccccc2C)CC1=O", "inhibition": -15.8}
{"smiles": "Cn1c2ccccc2c(=O)c2ccc(F)cc21", "inhibition": 38.4}
{"smiles": "COc1ccc(C2/C=C\\CN(C(=O)C3CCCC3)[C@H](Cc3ccccc3)C(=O)N2Cc2ccc(F)cc2)cc1", "note": "(stereo partly specified)", "inhibition": 5.26}
{"smiles": "COc1ccc(CNC(=O)C2(C)Cc3ccccc3C(=O)O2)cc1", "note": "(stereo unspecified)", "inhibition": -2.25}
{"smiles": "Nc1ccc2nc(-c3ccccc3)c(-c3ccccc3)nc2c1", "inhibition": 5.14}
{"smiles": "Nc1ccc2nc(-c3ccccc3)[nH]c2c1", "inhibition": -2.77}
{"smiles": "O=C(NCc1ccc(F)cc1)C1CCCN(C(=O)NCc2ccccc2)C1", "note": "(stereo unspecified)", "inhibition": 0.48}
{"smiles": "Cc1ccc(C2(CC(=O)O)CCOC(C)(C)C2)cc1", "note": "(stereo unspecified)", "inhibition": 5.71}
{"smiles": "CCc1ccc2c(c1)C1(NN=C(c3ccc(C)cc3)S1)C(=O)N2", "note": "(stereo unspecified)", "inhibition": 5.72}
{"smiles": "Cc1cc(C)c(OCC(=O)Nc2ccccc2N2CCOCC2)c(C)c1", "inhibition": -8.49}
{"smiles": "Cn1c(SCc2ccccc2)nc2ccsc2c1=O", "inhibition": 33.7}
{"smiles": "Cc1ccc(CSc2nc3ccccc3c(=O)n2C)cc1", "inhibition": 6.4}
{"smiles": "O=C(Nc1cccnc1Cl)c1cc([N+](=O)[O-])ccc1Cl", "inhibition": 8.38}
{"smiles": "OCCN(Cc1ccccc1)Cc1cccc(C(F)(F)F)c1", "inhibition": 20.1}
{"smiles": "COc1ccccc1/C=C/C(=O)OCC(=O)N1CCc2ccccc21", "inhibition": 4.74}
{"smiles": "O=c1[nH]c(C2CCN(S(=O)(=O)c3ccccc3)CC2)nc2c1nnn2Cc1cccc(Cl)c1", "inhibition": 4.46}
{"smiles": "O=C(c1cccs1)N1CCC(c2nc3c(nnn3Cc3cccc(Cl)c3)c(=O)[nH]2)CC1", "inhibition": 6.04}
{"smiles": "O=C1CSC(c2ccccc2)N1CC12CC3CC(CC(O)(C3)C1)C2", "note": "(stereo unspecified)", "inhibition": -2.58}
{"smiles": "CCOc1ccc(NC(=O)CN(C)C(=O)c2cc3c(s2)CCC(C)C3)cc1OCC", "note": "(stereo unspecified)", "inhibition": 1.11}
{"smiles": "COc1ccc(-c2nc(NC(=O)Cn3cnnn3)sc2C)cc1", "inhibition": -7.31}
{"smiles": "COc1ccc(-c2nc(NC(=O)CSCCO)sc2C)cc1", "inhibition": 2.7}
{"smiles": "CCOc1ccc(N2C(=O)CC(NC3CCN(C(=O)c4ccc(F)cc4)CC3)C2=O)cc1", "note": "(stereo unspecified)", "inhibition": -3}
{"smiles": "Cc1cccc(OC(=O)c2cncc(Br)c2)c1", "inhibition": 23.5}
{"smiles": "O=C(Oc1ccc(Br)cc1)c1cncc(Br)c1", "inhibition": -0.43}
{"smiles": "O=C(CCC(=O)Nc1ccc(F)cc1)N/N=C/c1ccc(O)cc1O", "inhibition": -2.52}
{"smiles": "CC1CCCCN1Cc1c(O)ccc2c(=O)c(-c3ccc(Cl)cc3)coc12", "note": "(stereo unspecified)", "inhibition": 0.71}
{"smiles": "O=C1c2ccccc2C(=O)N1C(CO)C(O)c1ccc([N+](=O)[O-])cc1", "note": "(stereo unspecified)", "inhibition": -1.67}
{"smiles": "O=C(CSC(=S)N1CCOCC1)Nc1ccc(S(=O)(=O)Nc2ncccn2)cc1", "inhibition": -0.18}
{"smiles": "O=C(NNc1c2ccccc2nc2ccccc12)c1ccc(O)cc1", "inhibition": 13.8}
{"smiles": "CCCC(=O)NNc1c2ccccc2nc2ccccc12", "inhibition": -11.4}
{"smiles": "[O-][n+]1cccc(C(O)c2ccccc2)c1", "note": "(stereo unspecified)", "inhibition": -13.5}
{"smiles": "COC(=O)c1c(C)oc(C)c1S(=O)(=O)N1CCOCC1", "inhibition": -2.09}
{"smiles": "C=CCNC(=O)C1CC(=O)N(c2ccc(OCC(=O)Nc3c(C)cccc3C)cc2)C1", "note": "(stereo unspecified)", "inhibition": 1.18}
{"smiles": "Cc1nc2ccccc2c(=O)n1/N=C/c1c(O)ccc2ccccc12", "inhibition": 9.53}
{"smiles": "Cc1nnc(C)n1/N=C/c1c(O)ccc2ccccc12", "inhibition": 2.29}
{"smiles": "Clc1ccccc1COc1ccccc1-c1nnco1", "inhibition": 19.4}
{"smiles": "O=C(Oc1ccccc1-c1nnco1)c1ccccc1", "inhibition": -3.01}
{"smiles": "C/C(=N/NC(=O)c1ccc(Br)o1)C(C)C", "inhibition": 3.04}
{"smiles": "COCCNC(=S)N1CCc2cc(OC)c(OC)cc2C1c1cccs1", "note": "(stereo unspecified)", "inhibition": -7.46}
{"smiles": "NC(=S)N/N=C/c1ccccc1OCc1cccc(Cl)c1", "inhibition": 2.95}
{"smiles": "NC(=S)N/N=C\\c1ccccc1OCc1ccccc1", "inhibition": 49.5}
{"smiles": "Cc1ccc(N2C(=O)c3cccc([N+](=O)[O-])c3C2=O)cc1C", "inhibition": -6.94}
{"smiles": "COc1ccc(-c2cc3c(=O)n(CC(=O)NCCCN4CCC(N5CCCCC5)CC4)ncn3n2)cc1", "inhibition": 2.99}
{"smiles": "COc1ccc(-c2cc3c(=O)n(CC(=O)NCCCN4CCN(Cc5ccccc5)CC4)ncn3n2)cc1", "inhibition": 1.94}
{"smiles": "O=C(NCCC1=CCCCC1)C1CCN(C(=O)c2ccc(Br)cc2)CC1", "inhibition": 5.13}
{"smiles": "Cc1ccccc1OCCn1cc(C(=O)O)c2ccccc21", "inhibition": -0.94}
{"smiles": "O=C(CCS(=O)(=O)c1ccccc1)Nc1nc(-c2ccc(F)cc2)cs1", "inhibition": 8.67}
{"smiles": "O=C(CCS(=O)(=O)c1ccc(F)cc1)Nc1nc(-c2ccncc2)cs1", "inhibition": 31.5}
{"smiles": "CCc1cc(C(=O)Nc2ncccc2O)sc1C", "inhibition": 6.5}
{"smiles": "Cc1ccnc2nc(C(=O)Nc3nc(-c4ccccn4)cs3)nn12", "inhibition": 0.14}
{"smiles": "COc1cccc(-c2nc(CS(=O)(=O)CC(=O)NCCCN3CCc4ccccc4C3)c(C)o2)c1", "inhibition": -28.4}
{"smiles": "CCCc1cc(=O)n2[nH]cnc2n1", "inhibition": -4.95}
{"smiles": "Cc1cc(C)n(CCOc2ccc(Br)cc2)n1", "inhibition": 2.96}
{"smiles": "c1csc(CCNc2ncnc3sc4c(c23)CCC4)c1", "inhibition": 1.63}
{"smiles": "COc1ccc(/C=N/Nc2ncnc3sc4c(c23)CCCC4)cc1OC", "inhibition": -2.36}
{"smiles": "CC(=O)CSc1nnc2cc(C)c3ccccc3n12", "inhibition": 0.13}
{"smiles": "CC(=O)N1CCN(c2ccc(NC(=O)c3cccc(OCc4ccccc4)c3)cc2)CC1", "inhibition": 62.8}
{"smiles": "Cn1c(=O)c2c(nc(NCC(O)CO)n2CCc2ccccc2)n(C)c1=O", "note": "(stereo unspecified)", "inhibition": 2.12}
{"smiles": "CN1CCN(c2ccc(NC(=O)c3cccc(S(=O)(=O)N4CCCC4)c3)cc2)CC1", "inhibition": -4.85}
{"smiles": "COc1ccc(C(C[N+](=O)[O-])c2c(C)[nH]n(-c3ccccc3)c2=O)cc1", "note": "(stereo unspecified)", "inhibition": 32.3}
{"smiles": "Cc1[nH]n(-c2ccccc2)c(=O)c1C(c1cccc([N+](=O)[O-])c1O)c1c(C)[nH]n(-c2ccccc2)c1=O", "inhibition": -4.36}
{"smiles": "CCN1CC(C)C(O)(c2ccccc2)CC1C", "note": "(stereo unspecified)", "inhibition": -1.44}
{"smiles": "CCC1C(c2ccccc2)NC(c2ccccc2)CC1(O)c1ccc(F)cc1", "note": "(stereo unspecified)", "inhibition": 29.1}
{"smiles": "NC(=O)CC(NC(=O)Cc1cccc2ccccc12)c1ccc(N2CCC(Cc3ccccc3)CC2)c([N+](=O)[O-])c1", "note": "(stereo unspecified)", "inhibition": -0.77}
{"smiles": "COc1ccc(CN(C)C(=O)c2ccc(NC(=O)CC3SC(N4CCCC4)=NC3=O)cc2)c(OC)c1", "note": "(stereo unspecified)", "inhibition": 7.53}
{"smiles": "CC1CC(C)(C)CC2(C1)NC(=O)N(CC(=O)Nc1ccc(N3CCCCC3)cc1)C2=O", "note": "(stereo unspecified)", "inhibition": 5.59}
{"smiles": "CC(C)NC(=S)NN=C1c2ccccc2-c2ccccc21", "inhibition": -0.95}
{"smiles": "C=C(C)CNC(=S)NN=C1c2ccccc2-c2ccccc21", "inhibition": 12.3}
{"smiles": "Cc1cc2c(cc(C(=O)O)n2C)s1", "inhibition": -1.98}
{"smiles": "CCN(CC)CCCNC(=O)c1cc2c(-c3ccc(Cl)cc3)nn(C)c2s1", "inhibition": 47.1}
{"smiles": "CCN(CC)CCNC(=O)c1cc2c(-c3ccc(Cl)cc3)nn(C)c2s1", "inhibition": 7.68}
{"smiles": "Clc1ccc(-c2cc3ccccc3nc2N2CCOCC2)cc1", "inhibition": 48.3}
{"smiles": "c1ccc(-c2cc3ccccc3nc2N2CCCC2)cc1", "inhibition": 4.32}
{"smiles": "Cc1ccc(NC(=O)COC(=O)CCc2ccc(S(=O)(=O)N3CCOCC3)cc2)cc1F", "inhibition": 2.39}
{"smiles": "O=C(O)c1ccccc1C(=O)NC1CCCCNC1=O", "note": "(stereo unspecified)", "inhibition": -1.29}
{"smiles": "OC(CNc1ccccc1)Cn1ccc2ccccc21", "note": "(stereo unspecified)", "inhibition": 12.2}
{"smiles": "OCCNCC(O)Cn1ccc2ccccc21", "note": "(stereo unspecified)", "inhibition": -2.23}
{"smiles": "CC(=O)c1ccc(C(=O)NC2CCCN(Cc3ccccc3F)C2)s1", "note": "(stereo unspecified)", "inhibition": -25.9}
{"smiles": "Cc1cc(C)cc(NC(=O)CCn2cnc3cc(C)c(C)cc32)c1", "inhibition": 62.6}
{"smiles": "COc1ccc(C=C2C(=O)OC(C)(C)OC2=O)cc1OC", "inhibition": 5.49}
{"smiles": "COc1ccc(/C=C2\\Cc3ccccc3C2=O)cc1OC", "inhibition": 5.99}
{"smiles": "CNC(=O)C(=O)NCC(c1cccs1)S(=O)(=O)c1ccc(F)cc1", "note": "(stereo unspecified)", "inhibition": -2.67}
{"smiles": "Cc1ccc(C)c(N2CCN(C(=O)c3ccc(NC4=NC5CS(=O)(=O)CC5S4)cc3)CC2)c1", "note": "(stereo unspecified)", "inhibition": -1.31}
{"smiles": "N#CC(C(=O)Nc1cccc(Cl)c1)=C1Nc2ccccc2N1", "inhibition": 2.4}
{"smiles": "N#CC(C(=O)Nc1ccc(Cl)cc1)=C1Nc2ccccc2N1", "inhibition": 1.22}
